# The supplement of paper PMC7724964
# ± gives the standard deviation of the averaged measurements.
# T1: PDCD6IP 3-392 BRO1 (domain begin residue: 3, domain end residue: 392), Q8WUM4
# T1 chain: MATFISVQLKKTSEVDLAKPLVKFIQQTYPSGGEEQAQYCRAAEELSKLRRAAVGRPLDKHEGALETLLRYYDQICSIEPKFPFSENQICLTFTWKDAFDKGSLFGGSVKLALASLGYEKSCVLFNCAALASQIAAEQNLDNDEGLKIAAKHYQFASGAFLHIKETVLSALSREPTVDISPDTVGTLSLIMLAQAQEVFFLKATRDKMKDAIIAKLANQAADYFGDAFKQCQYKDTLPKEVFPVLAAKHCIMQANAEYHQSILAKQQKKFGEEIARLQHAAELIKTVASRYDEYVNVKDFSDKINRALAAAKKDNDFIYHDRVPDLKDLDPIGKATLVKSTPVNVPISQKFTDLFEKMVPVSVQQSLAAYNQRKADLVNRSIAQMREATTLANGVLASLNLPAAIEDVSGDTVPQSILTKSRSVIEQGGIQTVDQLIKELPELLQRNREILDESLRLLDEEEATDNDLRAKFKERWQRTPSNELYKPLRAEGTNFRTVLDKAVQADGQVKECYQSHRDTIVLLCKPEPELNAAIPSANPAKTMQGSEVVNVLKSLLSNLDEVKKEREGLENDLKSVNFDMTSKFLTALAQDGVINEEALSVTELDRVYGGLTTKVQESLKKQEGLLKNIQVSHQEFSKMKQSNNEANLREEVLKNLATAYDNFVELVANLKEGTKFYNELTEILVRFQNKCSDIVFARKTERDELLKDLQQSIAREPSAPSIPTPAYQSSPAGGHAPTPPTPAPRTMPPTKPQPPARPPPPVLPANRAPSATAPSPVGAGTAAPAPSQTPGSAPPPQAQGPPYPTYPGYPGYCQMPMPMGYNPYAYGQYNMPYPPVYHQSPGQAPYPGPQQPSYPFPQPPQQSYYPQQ
# B1: unnamed (peptide)
# chain: WAEWVFSDEDPPGHMV
# B2: unnamed (peptide)
# chain: WADWVFQENEKWDLFV
# B3: unnamed (peptide)
# chain: YGWDPFLENISWSWQA
# B4: unnamed (peptide)
# chain: WVEYGWQDWVTKFDQQ
# B5: unnamed (peptide)
# chain: FQEVTMYGWRPEYLSD
# B6: unnamed (peptide)
# chain: ASGEHAVGWQDWVWIS
# B7: unnamed (peptide)
# chain: MEAPHWVWPPDGYALR
# B8: unnamed (peptide)
# chain: QTDYAYGFYPFIEQHF
# B9: unnamed (peptide)
# chain: MSVEPYMPPYGWAEWV
# B10: unnamed (peptide)
# chain: LQLEPYGWMDWTWQTA
# B11: unnamed (peptide)
# chain: EEMQQLGPFYGWQDWV
# B12: unnamed (peptide)
# chain: MPQFGWEEWVLDGIHF
# B13: unnamed (peptide)
# chain: YGWDWEFLEGLQYGKV
# B14: unnamed (peptide)
# chain: FDAYWQDLYMMDLDSF
# B15: unnamed (peptide)
# chain: VFEPTLASYGWAHWAV
# B16: unnamed (peptide)
# chain: YPEFAHYGFADWIYAS
# B17: unnamed (peptide)
# chain: VEQFPYGWADWVHEIV
# B18: unnamed (peptide)
# chain: SELWDHWIEWNDVYQT
# B19: unnamed (peptide)
# chain: AAQYGWQDWVMVPESM
# B20: unnamed (peptide)
# chain: VSYGWAHWTMEQGEDA
# B21: unnamed (peptide)
# chain: GARQTLITDWLMVSSD
# B22: unnamed (peptide)
# chain: WAPWVFMDDAPFDSMV
# B23: unnamed (peptide)
# chain: LQVEYGWAEWTWIGAD
# B24: unnamed (peptide)
# chain: QNGTPMPGWAPWVLEV
# B25: unnamed (peptide)
# chain: SHNWWHIIEAQEAMAW
# B26: unnamed (peptide)
# chain: VFYGWQDWVVPGDWDV
# B27: unnamed (peptide)
# chain: YGWNQILLDESVFHMV
# B28: unnamed (peptide)
# chain: WDFPGWSADQMPFSQS
# B29: unnamed (peptide)
# chain: IVALESPYGWQDWVTT
# B30: unnamed (peptide)
# chain: YALPYEWMWMTDLIQE
# B31: unnamed (peptide)
# chain: HEFWALYDAMPMRSYV
# B32: unnamed (peptide)
# chain: VNYGWTPEVTWWLHEA
# B33: unnamed (peptide)
# chain: KLEMYQGTIPYGNYWP
# B34: unnamed (peptide)
# chain: FYMWQVIDAQAYVDWI
# B35: unnamed (peptide)
# chain: WEEDFWTGLHFLNNAE
# B36: unnamed (peptide)
# chain: WDYMSEEESIRYLIEW
# B37: unnamed (peptide)
# chain: QQMLYGWGPMVQEMLV
# B38: unnamed (peptide)
# chain: DVAWHVPWEQYFEQET
# B39: unnamed (peptide)
# chain: SFLPVSYGWAPWLIET
# B40: unnamed (peptide)
# chain: IEVYSYMENMYDHPPV
# B41: unnamed (peptide)
# chain: TPGDLIDFSTLTFYYV
# B42: unnamed (peptide)
# chain: DSHYGWAEWVLQGPVA
# B43: unnamed (peptide)
# chain: VPVYGWDPGLWDGHAL
# B44: unnamed (peptide)
# chain: MDIWDEMALSINPYMY
# B45: unnamed (peptide)
# chain: DIPPESYGWAPWVWQV
# B46: unnamed (peptide)
# chain: VDYGWVWESAYTPPMQ
# B47: unnamed (peptide)
# chain: QVDMMSQLFMMADQWN
# B48: unnamed (peptide)
# chain: YPYGWQQWVWESEQVQ
# B49: unnamed (peptide)
# chain: MDMPYGWMQWVSTEPV
# B50: unnamed (peptide)
# chain: AQWPMDIGWAPWLLDV
# B51: unnamed (peptide)
# chain: EPLNYGWEGWLLDGWS
# B52: unnamed (peptide)
# chain: LISGMNGWNYGWADWV
# B53: unnamed (peptide)
# chain: VSMTQSESYGWQPWVV
# B54: unnamed (peptide)
# chain: LVGEMSRNVGWAAWVF
# B55: unnamed (peptide)
# chain: MYGWGPLLMEMNPWQW
# B56: unnamed (peptide)
# chain: VHWDPYWFLEDNFSNL
# B57: unnamed (peptide)
# chain: ADYPFEVWQAWVFEEV
# Biological target: PDCD6 23-191 EF-hand_5+EF-hand_7 (domain begin residue: 23, domain end residue: 191), O75340
# Sequence (O75340 whole entry): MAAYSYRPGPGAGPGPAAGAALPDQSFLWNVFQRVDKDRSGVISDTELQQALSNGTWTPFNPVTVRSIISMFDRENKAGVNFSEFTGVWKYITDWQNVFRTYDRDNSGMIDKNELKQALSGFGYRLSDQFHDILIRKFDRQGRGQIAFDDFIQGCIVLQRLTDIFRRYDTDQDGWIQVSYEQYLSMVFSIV
# Test: phage ELISA signal ratio (GST-PRM binding over GST background); higher = stronger binding of peptide-phage to the PRM
# In short: (§1)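 Five rounds of selection were carried out against human peptide recognition domains fused to the C-terminus of glutathione S-transferase (GST) and expressed in 96-well plates. The M13 phage library presented randomized hexadecapeptides, cysteine-free and glycine-flanked, on the gene-8 major coat protein. For each value, the phage ELISA signal on the GST-domain fusion was divided by the signal on GST alone.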
row,Binder,phage ELISA signal ratio
1,B1,23
2,B2,29.1
3,B3,33.4
4,B4,27.1
5,B5,27.7
6,B6,31.1
7,B8,32.3
8,B9,22.3
9,B10,21.9
10,B11,30.5
11,B12,20.2
12,B13,32.4
13,B15,25.1
14,B16,30.4
15,B17,31.3
16,B19,32.8
17,B20,28.1
18,B22,24.8
19,B23,27.2
20,B24,34.1

row,Binder,phage ELISA signal ratio
1,B26,28 ± 2.8
2,B27,26.9
3,B29,28.1
4,B32,14.4
5,B37,25.4
6,B39,24.1
7,B42,35.1
8,B43,35.1
9,B45,35.3
10,B46,26.1
11,B48,27.1
12,B49,25.4
13,B50,26.8
14,B51,28.8
15,B52,25.8
16,B53,27.1
17,B54,18.1
18,B55,20.8
19,B57,36.3

# Biological target: PHF19 190-255 PHD (domain begin residue: 190, domain end residue: 255), Q5T6S3
# Test: as above
# In short: as §1
row,Binder,phage ELISA signal ratio
1,B7,6.23
2,B33,6.64
3,B41,7.11

# Biological target: T1, PDCD6IP 3-392 BRO1 (domain begin …
# Test: as above
# In short: as §1
row,Binder,phage ELISA signal ratio
1,B14,19.8
2,B35,25.5
3,B36,27.3
4,B38,16.8

# Biological target: PAF1 165-376 Paf1 (domain begin residue: 165, domain end residue: 376), Q8N7H5
# Test: as above
# In short: as §1
row,Binder,phage ELISA signal ratio
1,B18,3.06
2,B28,4.24
3,B40,3.73
4,B44,4.38
5,B47,4.55

# Biological target: PCNA 1-261 PCNA_N+PCNA_C (domain begin residue: 1, domain end residue: 261), P12004
# Sequence (P12004 whole entry): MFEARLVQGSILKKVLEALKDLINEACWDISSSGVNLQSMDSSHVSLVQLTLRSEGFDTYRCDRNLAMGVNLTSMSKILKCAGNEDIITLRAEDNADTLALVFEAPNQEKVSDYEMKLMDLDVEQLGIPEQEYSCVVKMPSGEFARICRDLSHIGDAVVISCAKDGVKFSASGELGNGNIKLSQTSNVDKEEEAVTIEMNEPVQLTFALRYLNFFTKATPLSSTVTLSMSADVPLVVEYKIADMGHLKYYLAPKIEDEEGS
# Test: as above
# In short: as §1
row,Binder,phage ELISA signal ratio
1,B21,15.6

# Biological target: PCMT1 1-227 PCMT (domain begin residue: 1, domain end residue: 227), P22061
# Sequence (P22061 whole entry): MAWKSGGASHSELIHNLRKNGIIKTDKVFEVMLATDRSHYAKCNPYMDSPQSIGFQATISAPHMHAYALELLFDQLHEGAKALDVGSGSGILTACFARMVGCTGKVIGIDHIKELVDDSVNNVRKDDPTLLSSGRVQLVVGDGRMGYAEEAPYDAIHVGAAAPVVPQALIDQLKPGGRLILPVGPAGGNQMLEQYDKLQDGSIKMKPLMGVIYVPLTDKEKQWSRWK
# Test: as above
# In short: as §1
row,Binder,phage ELISA signal ratio
1,B25,16
2,B31,30.9
3,B34,4.8
4,B56,19.9

# Biological target: PIKFYVE 347-450 DEP (domain begin residue: 347, domain end residue: 450), Q9Y2I7
# Sequence (Q9Y2I7 whole entry): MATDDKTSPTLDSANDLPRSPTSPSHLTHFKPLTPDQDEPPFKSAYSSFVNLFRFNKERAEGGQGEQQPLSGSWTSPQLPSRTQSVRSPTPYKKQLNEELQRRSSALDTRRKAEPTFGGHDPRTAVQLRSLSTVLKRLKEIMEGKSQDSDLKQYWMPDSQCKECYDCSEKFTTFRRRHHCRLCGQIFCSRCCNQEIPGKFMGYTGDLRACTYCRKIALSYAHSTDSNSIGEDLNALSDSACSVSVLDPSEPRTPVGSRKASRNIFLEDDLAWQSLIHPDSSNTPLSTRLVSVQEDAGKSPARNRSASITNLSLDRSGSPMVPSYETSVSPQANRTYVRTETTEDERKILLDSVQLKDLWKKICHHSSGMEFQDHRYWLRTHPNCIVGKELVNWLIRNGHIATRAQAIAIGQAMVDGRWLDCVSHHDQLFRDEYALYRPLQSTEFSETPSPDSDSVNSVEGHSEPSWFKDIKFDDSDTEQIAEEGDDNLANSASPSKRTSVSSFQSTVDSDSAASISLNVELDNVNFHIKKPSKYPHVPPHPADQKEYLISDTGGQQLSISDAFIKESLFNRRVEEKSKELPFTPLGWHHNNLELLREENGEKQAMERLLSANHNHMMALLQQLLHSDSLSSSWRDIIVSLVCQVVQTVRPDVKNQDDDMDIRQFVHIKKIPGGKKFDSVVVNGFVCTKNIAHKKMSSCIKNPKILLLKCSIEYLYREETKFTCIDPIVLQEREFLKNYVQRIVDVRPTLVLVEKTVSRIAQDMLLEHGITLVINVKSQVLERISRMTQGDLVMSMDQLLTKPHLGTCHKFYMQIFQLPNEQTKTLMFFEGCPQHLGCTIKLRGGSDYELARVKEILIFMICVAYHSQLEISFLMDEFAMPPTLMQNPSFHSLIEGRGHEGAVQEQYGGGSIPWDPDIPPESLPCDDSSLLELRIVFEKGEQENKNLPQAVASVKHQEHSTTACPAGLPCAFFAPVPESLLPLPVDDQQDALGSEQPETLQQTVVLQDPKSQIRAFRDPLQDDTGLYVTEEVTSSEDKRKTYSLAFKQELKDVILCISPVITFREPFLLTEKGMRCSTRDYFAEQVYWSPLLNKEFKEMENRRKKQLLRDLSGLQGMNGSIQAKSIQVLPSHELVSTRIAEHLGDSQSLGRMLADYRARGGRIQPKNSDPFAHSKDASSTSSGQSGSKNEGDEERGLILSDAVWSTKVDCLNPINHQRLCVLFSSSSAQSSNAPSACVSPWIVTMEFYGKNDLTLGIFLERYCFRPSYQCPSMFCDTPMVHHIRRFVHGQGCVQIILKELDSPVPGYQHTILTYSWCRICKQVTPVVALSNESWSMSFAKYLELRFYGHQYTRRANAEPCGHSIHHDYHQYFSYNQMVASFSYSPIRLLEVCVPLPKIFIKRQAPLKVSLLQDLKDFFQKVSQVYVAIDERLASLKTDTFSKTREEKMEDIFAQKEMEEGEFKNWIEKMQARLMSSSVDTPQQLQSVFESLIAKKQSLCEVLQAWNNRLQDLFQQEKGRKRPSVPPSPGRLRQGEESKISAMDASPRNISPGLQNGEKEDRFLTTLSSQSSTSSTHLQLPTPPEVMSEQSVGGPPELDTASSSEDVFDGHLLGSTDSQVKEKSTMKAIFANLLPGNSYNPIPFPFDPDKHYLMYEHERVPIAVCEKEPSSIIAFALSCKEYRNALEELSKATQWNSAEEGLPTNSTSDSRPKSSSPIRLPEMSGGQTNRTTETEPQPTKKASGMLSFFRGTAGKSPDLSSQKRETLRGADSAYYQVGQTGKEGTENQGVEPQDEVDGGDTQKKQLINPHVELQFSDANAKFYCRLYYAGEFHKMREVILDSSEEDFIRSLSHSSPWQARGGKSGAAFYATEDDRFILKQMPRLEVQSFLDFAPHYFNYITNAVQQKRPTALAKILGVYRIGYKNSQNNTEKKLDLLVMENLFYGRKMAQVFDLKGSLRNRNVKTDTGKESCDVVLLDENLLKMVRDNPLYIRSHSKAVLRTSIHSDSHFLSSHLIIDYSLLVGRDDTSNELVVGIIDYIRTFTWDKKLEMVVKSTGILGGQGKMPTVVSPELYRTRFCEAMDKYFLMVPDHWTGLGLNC
# Test: as above
# In short: as §1
row,Binder,phage ELISA signal ratio
1,B30,3.03
